Experimental data from the supplement of paper PMC3616981.
± gives the standard deviation of the averaged measurements.

Compound: CC(C)c1cccc(C(C)C)c1N1C(=O)c2ccc(O)cc2C1=O
Assay: BioMAP readout fold decrease vs vehicle (vehicle/treated); higher = stronger decrease of the readout vs vehicle (values <1 mean increase)
Description: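 BioSeek BioMAP human primary cell (co-)culture systems (3C, 4H, LPS, SAg, BE3C, CASM3C, hDFCGF, KF3CT) treated with 5HPP-33 at 1.48, 4.44, 13.3 and 40 µM. Read-outs are protein levels by ELISA, proliferation and SRB total protein. Duplicate rows per assay are averaged as replicates. Tested in ToxCast Phase II for this study; exposure time not stated.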
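Further: Co-cultures of keratinocytes, bronchial epithelial and smooth muscle cells, fibroblasts, HUVECs and PBMCs under stimuli like LPS, TNF-α, IFN-γ, IL-1β, TGF-β or EGF, SRB reflecting cytotoxicity.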

Row | Target | BioMAP readout fold decrease (1.48 µM) | BioMAP readout fold decrease (4.44 µM) | BioMAP readout fold decrease (13.3 µM) | BioMAP readout fold decrease (40 µM)
1 | 4H_SRB | 1.05 ± 0.014 | 1.12 ± 0.016 | 1.25 ± 0.031 | 1.44 ± 0.041
2 | hDFCGF_PAI1 | 1.12 ± 0.14 | 1.08 ± 0.056 | 1.43 ± 0.031 | 3.53 ± 0.21
3 | CASM3C_uPAR | 1.15 ± 0.1 | 1.21 ± 0.037 | 1.29 ± 0.05 | 2.6 ± 0.26
